# In PubChem BioAssay AID588856 (National Center for Advancing Translational Sciences (NCATS), 2011):
# Hit rate of the full screen: of about 410,000 compounds, about 3,100 (0.76%) were called active. Entries that show only a call come without a potency. Calls come from the whole dose curve; as a rule, active = well fitted cell-killing curve with a large enough effect; inactive = no such curve, though single readings can be large or run the other way. Only a selection was taken, and actives are over-represented in it overall.
# Assay: qHTS for Inhibitors of TGF-b: Cytotox Counterscreen
# Details: HepG2 CAGA-GFP viability, ATP luminescence, 18 h; series mostly up to 46.1 µM
# Source text: TGF-b is a main component in the TGF-b signaling pathway which plays diverse roles in cellular and development pathways. TGF-b is mediated by transcription factors called "Smads". Although the Smad-dependent pathway is the primary canonical TGF-b signaling mode, TGF-b1 can also activate alternative signaling pathways, including those involving MAPK (ERK, JNK and p38). This interaction may mediate or enhance Smad-dependent responses, or can exert Smad-independent effects. The complexity of this signaling cascade allows the TGF-b superfamily to perform unique, overlapping or redundant functions. We believe that targeting the TGF-beta pathway at the Smad-transcription factor level may eliminate the consequences of disrupting the entire pathway and offer specificity without affecting other signaling pathways. Smad3 is the primary transducer of TGF-b's signals and Smad3 regulates many functions attributed to TGF-b signaling. We hypothesize that Smad3 inhibitors will selectively eliminate Smad3-specific TGF-beta signals without undesired off-target effects. We aim to identify Smad3-small molecule antagonists using a quantitative high throughput screening (qHTS) approach.
# A high-throughput assay was developed to screen the NIH Molecular Libraries Small Molecule Repository (MLSMR). This is a cell based assay, where TGF-b is tagged with GFP. This is a counterscreen that evaluates the cytotoxicity of the compounds that were screened in the primary cell-based screen (AID 588855).
# MH087449NIH Chemical Genomics Center [NCGC]
# NIH Molecular Libraries Probe Centers Network [MLPCN]
# Assay Submitter (PI): Sushil Rane, National Institute of […]
# Suspensions of trypsinized HEPG2 CAGA-GFP cells were dispensed into white, tissue culture-treated, solid 1536-well plates at 5uL/well (1000 cells/well final concentration) in DMEM medium supplemented with 1% FBS. Plates were incubated at 37 degrees C for 2 hours, after which 23 nL of compounds or DMSO were delivered to each well using a pin tool. One uL of recombinant TGF-beta in DMEM (1% FBS) was then dispensed (500 pg/mL final concentration), and plates were incubated at 37 degrees C for 18 hours. Two uL of CellTiter Glo (Promega), a luminescence-based viability reagent, was dispensed, followed by a 10 minute room temperature incubation. The plates were then measured on a PerkinElmer ViewLux plate reader for luminescence (clear filter) using a 5 second exposure. The %Activity was determined from the corrected luminescence values. Wells containing media only (no cells) were used to normalize %Activity of identified toxic compounds; media-only wells corresponded to 100%Activity (complete cell-killing), while DMSO-dosed cell controls were used to normalize 0%Activity (no toxicity).
# Concentration-response curves were fitted to the signals arising from the resulting luminescence. The concentration-effect curves were then classified based on curve quality (r2), response magnitude and degree of measured activity, and compounds were subsequently categorized based on their curve class.
# Potency is the fitted concentration of half-maximal effect.
row,SMILES,Potency
1,CC(C)OP(=O)(OC(C)C)C(Nc1ccccc1)c1cccc([N+](=O)[O-])c1 (centres undefined),inactive
2,Cc1ccc(C(O)P(=O)(OC(C)C)c2ccc(N(C)C)cc2)cc1 (centres undefined),inactive
3,COc1c(O)ccc2c1-c1c3c(cc4c1C(C2)N(C)CC4)OCO3 (centres undefined),inactive
4,CCOC(=O)C(NS(=O)(=O)c1ccc(C)cc1)(C(F)(F)F)P(=O)(OCC(C)C)OCC(C)C (centres undefined),inactive
5,CCCCOP(=O)(c1ccc(N(C)C)cc1)C(O)c1cc(OC)ccc1OC (centres undefined),inactive
6,O=C1CC(=O)N(Cc2ccccc2)C(=O)N1CCCCCCN1C(=O)CC(=O)N(Cc2ccccc2)C1=O,inactive
7,COc1ccccc1CNC(=O)C(Cc1ccccc1)NS(=O)(=O)c1ccc2c(c1)oc(=O)n2C (centres undefined),inactive
8,CC(C)COC(=O)n1c(=O)oc2ccc(S(=O)(=O)N3CCCCC3)cc21,inactive
9,COc1ccc2cc1Oc1ccc(cc1)C[C@H]1c3cc(c(OC)cc3CCN1C)Oc1c(O)c(OC)cc3c1[C@H](C2)N(C)CC3,7.94 µM (active)
10,CCN(CC)C(=O)Oc1ccc(OC(=O)N(CC)CC)cc1,inactive
11,COc1ccc(CCNC(=O)CCn2c(=O)oc3ccccc32)cc1OC,inactive
12,ClCCN(CCCl)c1ccc(C=Nc2ccc(/C=C/c3ccnc4ccccc34)cc2)cc1,inactive
13,COC(=O)C1=C(c2ccccc2)C[C@@H]2CC[C@H]1N2C(=O)NCc1ccco1,inactive
14,CC(C)(C)c1ccc(CN2C(=O)CN=C(c3ccccc3)c3ccccc32)cc1,12.6 µM (active)
15,CCOC(=O)c1ccc(NC(=O)CCn2c(=O)oc3ccccc32)cc1,inactive
16,N#Cc1c(Cl)c(Cl)c(Cl)c(C#N)c1Cl,0.316 µM (active)
17,COc1ccc2c(c1O)-c1cccc3c1[C@@H](C2)N(C)CC3,inactive
18,COc1cc([C@@H]2c3cc4c(cc3[C@H](OC(C)=O)[C@H]3COC(=O)[C@H]23)OCO4)cc(OC)c1OC,inactive
19,CN(C)CC1Oc2ccccc2OC1(O)c1ccccc1 (centres undefined),3.98 µM (active)
20,O=c1[nH]c(=S)[nH]c(O)c1/C=C1\C=Nc2ccccc21,inactive
21,Cc1ccc2c(c1)C1C[N+](C)(CC(=O)c3ccccc3)CCC1N2C(=O)c1ccccc1Cl (centres undefined),inactive
22,O=C1NC(=O)N(Cc2ccco2)C(=O)/C1=C\c1ccc(-c2ccc(F)cc2)o1,12.6 µM (active)
23,COc1ccccc1CNC(=O)Cn1c(=O)oc2cc(Cl)ccc21,inactive
24,CCOP(=O)(OCC)C(Cc1ccccc1)N=C(c1ccccc1)c1ccccc1 (centres undefined),inactive
25,CO[C@H]1[C@@H](O)[C@@H](C)O[C@H](O[C@H]2[C@H](Oc3cccc4c(O)c5c(=O)oc6ccc(C)c7c(=O)oc(c34)c5c67)O[C@H](C)[C@H](O)[C@@H]2O)[C@@H]1O,inactive
26,COc1cc(Cn2c(N)c(C(=O)NCc3ccco3)c3nc4ccccc4nc32)cc(OC)c1OC,17.8 µM (active)
27,Cn1c(=O)oc2cc(S(=O)(=O)N3CCC(C(=O)Nc4ccc(OC(F)(F)F)cc4)CC3)ccc21,inactive
28,Brc1cc(Br)c(Oc2cc(Br)c(Br)cc2Br)cc1Br,inactive
29,Cc1ncoc1C(=O)NCC1=C(c2cccc3ccccc23)C[C@@H]2CC[C@H]1N2Cc1ccco1,inactive
